Most compounds without a hit are left out; they make up all but 12% or so of the library.
BAZ2B block – inhibitors of human BAZ2B bromodomain; Q9UIF8; AlphaScreen BAZ2B-H3K14Ac peptide displacement; Potency, µM (doses to about 114 µM), inactives show at the highest dose activity change, negative = inhibition, actives largely listed as inhibitors; actives 4.4% (n = 360,000); AID 504333; also: % is scaled to controls: 0 for no effect and ±100 for the full control effect; nearly all actives have a fitted effect of over 60% in size
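AlphaScreen displacement: compounds (up to 110uM) incubated 30 min at room temperature with a preformed 50 nM BAZ2B/50 nM biotinylated H3K14Ac peptide complex in PBS pH 7.4 with Tween-20. Donor and acceptor beads at 10 ug/mL final added, 20 min light-protected before reading.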
JMJD2A Tudor – JMJD2A Tudor domain (human) inhibition; O75164; AlphaScreen JMJD2A-Tudor / H3K4me3 peptide binding; Potency, µM (titrated, usually from 114 µM), without a hit: at the top dose activity change, negative = inhibition, hits mostly inhibitors; actives 4.4% (n = 390,000); also: % is scaled to controls: 0 for no effect and ±100 for the full control effect; nearly all actives have a fitted effect of over 50% in size
Target sequence (O75164 whole entry, looked up, the tested form may be a part): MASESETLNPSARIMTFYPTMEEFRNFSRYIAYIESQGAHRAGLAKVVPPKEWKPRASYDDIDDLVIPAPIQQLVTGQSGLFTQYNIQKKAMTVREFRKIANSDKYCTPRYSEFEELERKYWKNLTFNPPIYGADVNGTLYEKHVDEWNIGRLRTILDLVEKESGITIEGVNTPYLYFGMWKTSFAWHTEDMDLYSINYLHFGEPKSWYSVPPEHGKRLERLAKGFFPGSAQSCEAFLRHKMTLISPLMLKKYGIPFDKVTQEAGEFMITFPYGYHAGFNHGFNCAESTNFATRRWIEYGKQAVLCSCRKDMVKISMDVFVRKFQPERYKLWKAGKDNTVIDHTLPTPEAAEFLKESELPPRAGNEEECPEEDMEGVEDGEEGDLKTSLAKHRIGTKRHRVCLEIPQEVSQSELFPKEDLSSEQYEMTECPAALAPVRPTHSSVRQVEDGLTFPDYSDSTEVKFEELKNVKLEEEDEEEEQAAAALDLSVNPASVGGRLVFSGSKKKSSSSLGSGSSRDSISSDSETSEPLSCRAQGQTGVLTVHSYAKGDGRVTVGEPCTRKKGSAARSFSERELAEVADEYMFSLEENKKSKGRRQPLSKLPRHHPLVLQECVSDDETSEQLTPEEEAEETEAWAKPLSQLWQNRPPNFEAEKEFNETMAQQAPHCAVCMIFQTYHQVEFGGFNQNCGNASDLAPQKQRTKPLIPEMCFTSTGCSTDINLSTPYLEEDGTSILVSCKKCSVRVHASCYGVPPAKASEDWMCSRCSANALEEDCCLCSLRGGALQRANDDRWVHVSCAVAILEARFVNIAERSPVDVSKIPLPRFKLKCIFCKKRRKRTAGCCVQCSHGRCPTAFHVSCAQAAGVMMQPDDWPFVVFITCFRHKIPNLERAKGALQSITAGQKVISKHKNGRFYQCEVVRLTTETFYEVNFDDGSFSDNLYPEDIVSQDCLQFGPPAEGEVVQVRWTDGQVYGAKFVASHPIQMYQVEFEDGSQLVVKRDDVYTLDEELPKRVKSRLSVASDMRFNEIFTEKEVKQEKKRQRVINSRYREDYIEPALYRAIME
HP1b chromo inh – inhibitors of HP1-beta chromodomain binding to methylated histone tails; AlphaScreen HP1-beta / biotin-H3K9me3 peptide binding; Potency, µM (doses to about 114 µM), for the others: at the highest dose activity change, negative = inhibition, usual class: inhibitors; actives 0.56% (n = 390,000); also: nearly all actives have a fitted effect of over 70% in size
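Compound inhibition of the preformed complex between 50 nM HP1-beta and 50 nM biotinylated H3K9me3 peptide was read by AlphaScreen. Buffer was PBS pH 7.4 with 0.01% Tween-20. Incubations ran 30 min at room temperature, with 10 ug/mL donor/acceptor beads.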
G9a inh – blocks human histone lysine methyltransferase G9a. G9a H3K9 monomethylation, AlphaScreen, 2 h. Potency, µM (series often up to 102 µM), for inactives: at the top dose activity, negative = inhibition, most hits filed as inhibitors. actives 8.8% (n = 350,000). AID 504332; also: % is scaled to controls: 0 for no effect and ±100 for the full control effect; nearly all actives have a fitted effect of over 75% in size
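Compounds were preincubated with 20 nM G9a for 15 min, after which biotinylated H3K9 peptide (500 nM) and SAM (20 uM) started a 2 h room-temperature reaction. Monomethylated product was quantified by antibody-based AlphaScreen chemiluminescence.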
Sfp PPTase inh – inhibitors of Bacillus subtilis Sfp phosphopantetheinyl transferase | Biochemical Sfp PPTase activity, qHTS | actives 3.5% (n = 310,000) | Potency, µM, without a hit: largest response in the series, negative = inhibition, usual class: inhibitors | AID 1490;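 also: the enzyme is Sfp with the accession as filed and its product quenches rhodamine fluorescence; 0% = enzyme reaction without inhibitor and -100% = no enzyme wells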
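Compounds were incubated with enzyme (final 15 nM) for 15 min at room temperature before substrate addition started the reaction. Fluorescence at 525 nm excitation, 598 nm emission was recorded immediately and after 30 minutes.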
L3MBTL1 inh – blocks human L3MBTL1 | Q9Y468 | AlphaScreen L3MBTL1–H3K9me1 peptide binding | Potency, µM (titrated, usually from 57.1 µM), without a hit: top-dose activity, negative = inhibition, hits mostly inhibitors | actives 0.66% (n = 230,000) | AID 485360; also: % is scaled to controls: 0 for no effect and ±100 for the full control effect; nearly all actives have a fitted effect of over 60% in size
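Displacement of a biotinylated histone H3(1-15) peptide monomethylated at Lys9 (75 nM) from L3MBTL1 (50 nM) was measured by AlphaScreen after a 30 min room-temperature compound incubation; cefsulodin titration served as intraplate control.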
* marks the source's active call; other numbers are inactive results; ? = inconclusive; · = not tested or not shown; ! = not confirmed by another sample; [ ] = dose if it differs, or a comment. Calls follow the shape of the dose curve; as a rule, active = well fitted curve in the direction sought with a large enough effect; inconclusive = small, poorly fitted or top-dose-only effect, or another doubt; inactive = no such curve, though single readings can be large; an effect the other way counts as inactive or inconclusive. Potency is read from the fitted curve at half-maximal effect.

SMILES | BAZ2B block | JMJD2A Tudor | HP1b chromo inh | G9a inh | Sfp PPTase inh | L3MBTL1 inh
Cc1cc(C)c(NC(=O)CN(C)CC(=O)Nc2cccc(S(=O)(=O)N(C)c3ccccc3)c2)c(C)c1 | · | 7.08µM* | ? | · | · | 0.2%
CCN(CC)c1nc2ccccc2[nH]1 | -4.5% | -6.2% | 28.4% | 2.8% | 10.8% | 7.4%
Cc1ccc(S(=O)(=O)O/N=C2\CCCc3ccccc32)cc1 | -3.6% | 16.7% | 55.4% | 17.7%[12.7 µM] | -0.9% | ·
COc1ccccc1CNC(=O)c1ccc2[nH]c(C)c(C)c2c1 | 50.1µM* | ? | ? | ? | · | ·
Cc1oc2ccccc2c1CC(=O)NCCCN(C)C | ? | -21.3% | 59.2% | 50.1µM* | 8.3% | ·
O=S(=O)(Cc1ccccc1)NCc1ccccn1 | -11.5% | 3.55µM* | 7.9% | ? | -12.5% | ·
Cc1ccc2c(c1)c1c(c(=O)n(-c3cccc(Cl)c3)c(=O)n1CC(=O)NCC1CCCO1)n2C (configuration not stated) | -1.2% | -11.0% | 58.0% | ? | · | ·
Cc1ccc(NCc2nnc(SCC(=O)Nc3ccccc3)n2CC2CCCO2)c(C)c1 (configuration not stated) | ? | 56.2µM* | -19.2% | -11.5%[59 µM] | -12.1% | ·
C/C=C/c1ccc(OCCCNC2CCCC2)c(OC)c1 | ? | 7.94µM* | ? | ? | ? | ·
COc1ccc(-c2cc(=O)n(-c3ccc([N+](=O)[O-])cc3)[nH]2)cc1 | 39.8µM* | 56.2µM* | ? | 10µM* | -12.4% | -16.2%
CC(=O)N1c2ccc(S(=O)(=O)N(C)CC(=O)N(Cc3ccccc3)C(C)C)cc2CC1C (configuration not stated) | ? | -8.1% | 21.3% | -9.9%[59 µM] | · | ·
Cn1ccnc1SCc1ccc(Cl)cc1Cl | -12.9% | ? | 7.6% | 8.91µM* | 1.1% | ·
c1ccc(COCCCc2cnc[nH]2)cc1 | · | · | · | 11.3%[59 µM] | -19.9% | ·
O=C(O)c1cc(-c2ccc(/C=N/NC(=S)Nc3ccccc3)o2)ccc1Cl | ? | -30.1% | -7.5% | -11.7%[59 µM] | 39.8µM* | ?
CCCc1cc(Nc2cccc(OCC)c2)n2ncnc2n1 | 8.0% | -1.3% | 38.1% | 56.2µM* | 5.2% | -0.5%
Cc1cc(C)cc(-n2c(C)nc3cc(C(=O)NCc4ccccc4Cl)ccc32)c1 | -17.0% | -27.2% | 20.2% | -32.1%[59 µM] | · | ·
COc1cccc([C@@H]2Oc3ccc(OC)cc3C(=O)[C@H]2OC(=O)NCCc2ccc(OC)c(OC)c2)c1 | · | · | · | · | 7.3% | ·
CN1Cc2sc(NC(=S)NC(=O)c3ccccc3)c(C#N)c2CC1(C)C | 44.7µM* | 35.5µM* | ? | 10µM* | 31.6µM* | ?
Cc1cc(C)c(S(=O)(=O)NCCc2sc(-c3cccnc3)nc2C)c(C)c1 | -8.2% | -17.1% | 8.6%[57 µM] | -12.0%[59 µM] | · | ·
Cc1cc(C)c2sc(C)[n+](CCCS(=O)(=O)[O-])c2c1 | -0.4% | -1.4% | 70.8% | -43.6% | 2.51µM* | ?
CCOCCCn1c(=O)c2ccccc2n2c(=S)[nH]nc12 | -24.5% | 3.98µM* | -13.4% | 10µM* | -18.6% | ·
CCc1cccc(CC)c1NC(=O)c1cc(S(=O)(=O)N2CCc3ccccc32)cn1C | ? | ? | -19.5% | ? | · | ·
CCCCC(c1nnnn1CCOC)N1CCN(c2cccc(OC)c2)CC1 (configuration not stated) | 50.1µM* | 1.4%[11.4 µM] | 14.3% | 44.7µM* | 8.3% | 4.8%
COc1ccc(C2/C(=C(/O)c3ccc(C)cc3)C(=O)C(=O)N2c2ccccn2)cc1OC (configuration not stated) | ? | -10.2% | 21.5% | ? | -15.7% | ·
CCc1ccc(OCCn2ccnc2)cc1 | ? | 28.2µM* | ? | 22.4µM* | -7.0% | -1.4%
SMILES | BAZ2B block | JMJD2A Tudor | HP1b chromo inh | G9a inh | Sfp PPTase inh | L3MBTL1 inh
Cc1ccc(-c2n[nH]c(=S)c3ccccc23)cc1S(=O)(=O)NCC1CCCO1 (configuration not stated) | -33.4% | 17.8µM* | -36.1% | 22.4µM* | 5.7% | ·
N#CC(=C1CCCC1)c1nc(-c2ccccc2O)cs1 | -31.6% | -22.7% | 5.8% | 35.5µM* | ? | -8.6%
Nc1nnc(SCC(=O)OCC(=O)c2ccccc2)s1 | -14.9% | -5.0% | 33.4% | -43.5% | 8.6% | 2.4%
COc1ccc(CNC(=O)c2cnn3c(C)c(Cc4ccc(F)cc4)c(C)nc23)cc1 | -3.0% | -8.9% | 25.6% | 1.1%[59 µM] | · | ·
Nc1nccnc1C(=O)OCC(=O)c1ccc[nH]1 | -1.2% | -15.8% | 6.2% | 50.1µM* | · | ?
Cc1noc(NS(=O)(=O)c2ccc(NC(=O)CSc3ncccn3)cc2)c1C | 2.8% | -29.7% | 37.7% | ? | 28.0% | 6.2%
CCN(CC)C(=O)Cn1cnc2ccccc2c1=O | 21.8% | -7.4% | 43.8% | 20µM* | 0.2% | 27.4%
COC(=O)c1ccccc1SCC(=O)Nc1ccc(N2CCOCC2)cc1 | -25.3% | -21.1% | -4.9% | 79.4µM* | 2.4% | ·
Fc1ccccc1CCNc1c2c(nc3ncnn13)CCCC2 | -4.5% | -6.9% | 47.3% | 50.1µM* | -4.0% | 0.0%
CC(C)(C)N(C(=O)Cn1nnc(-c2ccc(F)cc2)n1)C(C(=O)NC1CCCC1)c1ccncc1 (configuration not stated) | 4.1% | -28.4% | 19.1% | 7.08µM* | 5.6% | -5.2%
CCOC(=O)C1CCCN(C(=O)Cn2nc(CC)n3c(cc4occc43)c2=O)C1 (configuration not stated) | -24.4% | -12.8% | 23.1% | -15.7%[59 µM] | · | ·
O=C1[C@@H]2CSC(c3ccc(F)cc3)N2C(=O)N1c1ccc(Cl)cc1 (some centres not stated) | 8.9% | 35.4% | 77.3% | 34.1%[59 µM] | · | ·
CC(C)OC(=O)c1cc2c(ccn2C)n1CC(=O)N(Cc1ccccc1)c1ccccc1 | 25.1µM* | 17.8µM* | ? | 25.1µM* | -14.6% | -28.3%
c1ccc(C2=NNC(c3ccccn3)=NN2)nc1 | 2.82µM* | 7.08µM* | 49.5% | 31.6µM* | 12.6µM* | ·
CSc1nc2c(C)c(C)c(C)c(C)c2[nH]1 | 0.4% | -10.8% | 19.1% | · | -4.2% | 1.1%
Cc1ccccc1-c1cncnc1NC1CCNCC1 | · | · | · | · | 0.7% | ·
COc1cc2nc(NCc3ccccc3Cl)n3nc(-c4cccnc4)nc3c2cc1OC | -1.0% | -23.6% | 11.8% | 7.8%[59 µM] | · | ·
COC(=O)c1ccc(-c2nn(C)c(=O)c3ccccc23)cc1 | 9.2% | -19.3% | -1.3% | -8.6%[59 µM] | 20.3% | -0.8%
